Results from PubChem BioAssay AID485364 (National Center for Advancing Translational Sciences (NCATS), 2010).
Screen size: about 360,000 compounds; about 11,000 (3.1%) were called active. Roughly 4% stayed inconclusive and do not appear here. The call rests on the fitted dose curve; in most records, active means well fitted inhibition curve with a large enough effect; inconclusive means small, poorly fitted or top-dose-only effect; inactive means no such curve, though single readings can be large or run the other way. Many of the other results were omitted from the sample, so actives are more common in it than they were.

molecular target: Schistosoma mansoni thioredoxin glutathione reductase (TGR) (UniProt Q962Y6); experiment: qHTS Assay for the Inhibitors of Schistosoma Mansoni Peroxiredoxins; settings: purified TGR, DTNB reduction, TNB absorbance 405 nm; series mostly up to 114 µM; activity change, negative = inhibition: at the top concentration; further: nearly all actives have a fitted effect of over 60% in size
Method in brief: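 TGR 20 nM + NADPH 100 uM (dispensed conc.), cpd preinc 15 min RT; start with NADPH (500 uM addition) then DTNB (15 mM addition). Kinetic TNB absorbance, 405 nm filter. Four-parameter Hill fit across titration.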
On the % scale 0 is the no-effect control and ±100 the full control effect; potency means the concentration at half of the fitted maximal effect.

Row | Structure (SMILES) | activity change, negative = inhibition | Potency
1 | CNC(=O)NC(=O)CSc1nnc(-c2ccc(F)cc2)n1CC1CCCO1 (configuration not stated) | 6.86% (inactive) | 
2 | CCc1ccc(-n2nc(C)c3c(C)cc(=O)n(CC(=O)Nc4ccc(F)cc4C)c32)cc1 | -0.967% (inactive) | 
3 | CCCCn1c(N)c(N(CC)C(=O)c2ccc(N(C)S(=O)(=O)c3ccc(C)cc3)cc2)c(=O)[nH]c1=O | -3.62% (inactive) | 
4 | O=C(CSc1oc(-c2ccccc2)nc1S(=O)(=O)c1ccc(Br)cc1)NC1CCCCC1 | -3.74% (inactive) | 
5 | O=S(=O)(NCC1OCCc2ccccc21)c1ccccc1 (configuration not stated) | 34.3% (inactive) | 
6 | O=c1/c(=C/c2ccc(CNS(=O)(=O)c3ccccc3)o2)sc2n1CCN=2 |  | 25.1 µM (active)
7 | O=C(Nc1cccnc1)c1cc2cc(Br)ccc2oc1=O | -25.1% (inactive) | 
8 | O=C(CN1CCN(S(=O)(=O)/C=C/c2ccccc2)CC1)NC(=O)NCc1ccco1 |  | 28.2 µM (active)
9 | Oc1c(Cl)cc(Cl)cc1/C=N/c1ncn[nH]1 |  | 20 µM (active)
10 | Cc1ccc(-n2ncc(C(=O)N(C)Cc3ccccc3)c2-n2cccc2)cc1 | 2.53% (inactive) | 
11 | COc1ccc(Cn2ccc3nc(C)c(C(=O)Nc4ccc(C)c(F)c4)cc3c2=O)cc1 | -0.138% (inactive) | 
12 | NS(=O)(=O)c1ccc(NC(=O)COC(=O)c2ccco2)cc1 | -0.38% (inactive) | 
13 | Cc1nccc(-c2ccc(-n3c(C)ccc3C)cc2)n1 |  | 39.8 µM (active)
14 | CN(c1ccccc1)S(=O)(=O)c1ccc(Cl)c(C(=O)OCC(=O)N2CCOCC2)c1 | -2.25% (inactive) | 
15 | CCc1cc(CNC(=O)CC2C(=O)NCCN2Cc2ccccc2C(F)(F)F)on1 (configuration not stated) |  | 35.5 µM (active)
16 | Cc1ccc(C(=O)NC(=S)Nc2ccccc2C)cc1 |  | 31.6 µM (active)
17 | COc1ccccc1N1CCN(CC(=O)NC(=O)NCc2ccco2)CC1 | 3.23% (inactive) | 
18 | O=C(CN1CCN(S(=O)(=O)c2cc(Cl)ccc2Cl)CC1)c1ccc(O)c(O)c1 |  | 17.8 µM (active)
19 | Cc1cccc(NC(=O)N2CCC(CN3CCc4ccccc4C3)CC2)c1C | 2.98% (inactive) | 
20 | CCCCCn1c(=O)[nH]c2cc(C(=O)Nc3cc(C)cc(C)c3)ccc2c1=O | 0.323% (inactive) | 
21 | CCOC(=O)c1c(NC(C)=O)c2c3c(sc2n1Cc1c(C)cc(C)cc1C)CCCC3 | 1.55% (inactive) | 
22 | Cc1ccc(OCC(=O)Nc2ccccc2C(=O)NC2CC2)cc1C |  | 35.5 µM (active)
23 | CC(=O)c1ccc(NC(=O)N[C@@H](Cc2ccccc2)C(=O)O)cc1 | 2.42% (inactive) | 
24 | Cc1ccc(C(=O)N/C(=C/C=C/c2ccccc2)C(=O)NCc2ccco2)cc1 | 0.675% (inactive) | 
25 | COc1ccc(CNC(=O)CSc2n[nH]c(-c3ccc(F)cc3)n2)cc1 | 2.87% (inactive) | 

Row | Structure (SMILES) | activity change, negative = inhibition | Potency
26 | O=C(CCc1nnc(Cc2ccc3c(c2)OCO3)o1)NCCc1ccccc1Cl |  | 31.6 µM (active)
27 | Cc1ccc(-n2nnnc2CNC(=O)c2ccccc2C)cc1C | 13% (inactive) | 
28 | Cc1ccn2c(Nc3ccc4c(c3)OCCO4)c(-c3ccc(C)s3)nc2c1 | 4.83% (inactive) | 
29 | CCOC(=O)c1c(-c2ccccc2)oc2ccc(OC(=O)N(C)C)cc12 | -10.8% (inactive) | 
30 | CC(/C=C/C1(O)C(C)CC(=O)CC1(C)C)OC1OC(CO)C(O)C(O)C1O (configuration not stated) |  | 25.1 µM (active)
31 | CCOc1cccc2cc(-c3cn4c(n3)sc3cc(C)ccc34)c(=O)oc12 | 1.43% (inactive) | 
32 | CC(C)C(NC(=O)c1ccc(Cl)cc1)C(=O)O (configuration not stated) | -11.7% (inactive) | 
33 | CCc1cc(CNC(=O)CC2C(=O)NCCN2CC2CCCCC2)on1 (configuration not stated) | -29.1% [at 57.1 µM] (inactive) | 
34 | O=C(CSc1cccc2cccnc12)N/N=C/c1cccnc1 | 10.9% (inactive) | 
35 | COc1ccc(SC[C@H](Cc2ccccc2)N2CCN(CCc3ccccc3)CCC2=O)cc1 |  | 17.8 µM (active)
36 | C=CC1C(OC2OC(CO)C(O)C(O)C2O)OC=C(C(=O)OC)C1CC1CC(=O)CC(CC(=O)CCc2ccc(O)cc2)O1 (configuration not stated) | 0.84% (inactive) | 
37 | Cc1ccc(-c2csc(N(Cc3ccco3)C(=O)c3cccs3)n2)cc1 | 2.38% (inactive) | 
38 | CCOc1ccc(C(C)NC(=O)CN2C(=O)NC3(CCCCC3)C2=O)cc1OCC (configuration not stated) | 1.76% (inactive) | 
39 | Cc1cc(C)c2oc(-c3cccc(NC(=O)c4cccc(F)c4)c3C)nc2c1 | 1.22% (inactive) | 
40 | CCOC(=O)C(Cc1ccccc1)NC(=O)CCc1c(C)nc2c(c(C)nn2-c2ccc(C)c(C)c2)c1C (configuration not stated) | 5.29% (inactive) | 
41 | Cc1ccc(OC(=O)CSc2nnc(-c3cccs3)o2)cc1 | -0.547% (inactive) | 
42 | Cn1cnc([N+](=O)[O-])c1Sc1ccccc1 |  | 50.1 µM (active)
43 | COc1ccc(NC(=O)c2sc3nc[nH]c(=O)c3c2C)cc1 | -1.14% (inactive) | 
44 | CCC/C=C(\CCC)C(NC(=O)Cc1ccccc1)c1ccc(C(=O)OC)cc1 (configuration not stated) | -12.9% (inactive) | 
45 | O=C(CC(Cc1ccccc1)C(=O)O)NCCc1ccc2c(c1)OCO2 (configuration not stated) | -1.4% (inactive) | 
46 | NC(=O)C1(N2CCCCC2)CCN(C2CC(=O)N(Cc3ccc(N4CCCC4=O)cc3)C2=O)CC1 (configuration not stated) |  | 25.1 µM (active)
47 | CCOC(=O)c1c(C)[nH]c(CCC(=O)NCCCN2CCN(c3cccc(Cl)c3)CC2)c1C | -6.57% (inactive) | 
48 | Cc1ccc(NC(=O)NC(C)c2c(-n3cccc3)sc(C)c2C)c(C)c1 (configuration not stated) | -2.64% (inactive) | 
49 | CCOc1ccc(S(=O)(=O)c2cn(Cc3ccc(OC)cc3)c3ccc(F)cc3c2=O)cc1 | -1.61% (inactive) | 
50 | O=C(/C=C/c1ccco1)NC(=S)Nc1ccccc1Br |  | 35.5 µM (active)

Row | Structure (SMILES) | activity change, negative = inhibition | Potency
51 | CC(=O)c1ccc(OC(NC(=O)Cc2ccccc2)C(Cl)(Cl)Cl)cc1 (configuration not stated) |  | 22.4 µM (active)
52 | COc1cc(-n2c(C)nc3cc(C(=O)NCc4ccco4)ccc32)cc(OC)c1OC | 0.602% (inactive) | 
53 | CC1=C(C)C(=O)OC(C(C)C2CCC3C4CC=C5CC(OC6OC(COC7OC(CO)C(O)C(O)C7O)C(O)C(O)C6O)CC(O)C5(C)C4CCC23C)C1 (configuration not stated) | -24.4% (inactive) | 
54 | COc1ccc(NC(=O)CCc2nnc3n(CC(C)C)c(=O)c4ccccc4n23)cc1OC | 2.05% (inactive) | 
55 | O=C(NCCCO)C(=O)Nc1c2c(nn1-c1ccc(F)cc1)CSC2 | -26.7% (inactive) | 
56 | CSc1nnc(NC(=O)c2nc(S(=O)(=O)Cc3ccc(C)cc3)ncc2Cl)s1 |  | 3.16 µM (active)
57 | CC(C)(C)c1ccc(C(=O)NNC(=O)Cc2ccccc2)cc1 | 4.42% (inactive) | 
58 | Cc1ccc(Nc2c(-c3ccc(N(C)C)cc3)nc3nc[nH]n23)cc1 | -3.83% (inactive) | 
59 | CCCCN=C1N/C(=C\c2ccco2)C(=O)N1c1ccccc1 |  | 20 µM (active)
60 | COC(=O)c1c(NC(=O)c2ccc(Cl)c(Cl)c2)sc2c1CCCC2 | -1.51% (inactive) | 
61 | Cc1cccc(C(C)C)c1NC(=O)C(NS(=O)(=O)c1cccc2nsnc12)c1ccccc1 (configuration not stated) | 2.93% (inactive) | 
62 | Cc1ccc(NC(=O)/C(=C\c2ccccc2)NC(=O)c2ccco2)cc1 | -2.41% (inactive) | 
63 | CCc1ccc(NC(=O)c2cc(S(=O)(=O)NC3CCCCCC3)ccc2F)cc1 | 3.87% (inactive) | 
64 | COc1ccc2[nH]c3c(c2c1)CCN(C(=O)CCC1CCCC1)C3c1ccc(F)cc1 (configuration not stated) | -6.55% (inactive) | 
65 | CCOc1ccc(C2C(C#N)=C(N)N(N(C)C)C3=C2C(=O)CCC3)cc1 (configuration not stated) | 0.173% (inactive) | 
66 | CCCCNC(=O)C1CCCN(c2nnc(C)c3c(C)n(-c4ccc(Cl)cc4)nc23)C1 (configuration not stated) | -3.38% (inactive) | 
67 | CC(C)c1ccc(NS(=O)(=O)c2ccc3[nH]cc(C(=O)NC4CCCC4)c(=O)c3c2)cc1 | 7.55% (inactive) | 
68 | CCOc1ccccc1N(C)C(=O)c1cc2c(s1)-c1ccccc1OC2 | 0.733% (inactive) | 
69 | O=C1Oc2ccccc2C(=O)/C1=C/c1ccccc1O |  | 2 µM (active)
70 | O=C(CN1C(=O)COc2ccc(S(=O)(=O)N3CCOCC3)cc21)N1CCN(c2cccc(Cl)c2)CC1 | 0.662% (inactive) | 
71 | O=C(O)CSc1ccc(S(=O)(=O)N2CCCC2)cn1 |  | 50.1 µM (active)
72 | Cc1cccc(C(=O)Nc2ccc(S(=O)(=O)N3CCCCC3c3cccnc3)cc2)c1 (configuration not stated) | 11.3% (inactive) | 
73 | Cc1ccc(NC(=O)c2cn3c4c(ccc(Cl)c4c2=O)OC(C)C3)cc1C (configuration not stated) | -0.119% (inactive) | 
74 | Cc1ccc(-n2c(-c3ccc(Cl)cc3)n[nH]c2=S)cc1 | 7.4% (inactive) | 
75 | COc1ccc(-n2ccn(CC(=O)Nc3ccc(C)c(C)c3)c(=O)c2=O)cc1OC | -11.1% (inactive) | 

Row | Structure (SMILES) | activity change, negative = inhibition | Potency
76 | COc1ccc(CC(=O)Nc2ccc(-c3nc4ccccc4s3)c(C)c2)cc1 | 6.41% (inactive) | 
77 | COc1cc(C(=O)Nc2ccc(-n3c(C)nc4ccccc4c3=O)cc2)cc(OC)c1OC | -1.35% (inactive) | 
78 | C=CCn1c(SCC(=O)/C(C#N)=C(\C)N)nc2sc(C)c(C)c2c1=O | 2.71% (inactive) | 
79 | CCOc1ccccc1CNC(=O)c1ccc2c(c1)nc1n2CCC(C)C1 (configuration not stated) | -0.951% (inactive) | 
80 | Cc1ccccc1NC(=O)c1cc2c([nH]c1=O)CC(C)(C)CC2=O | 2.06% (inactive) | 
81 | COc1cc(NS(=O)(=O)c2ccc(NC(=S)NC(=O)c3ccccc3)cc2)nc(OC)n1 |  | 20 µM (active)
82 | CCc1ccc(CNCc2c(C(=O)O)n(Cc3ccc(F)cc3Cl)c3cc(OC)ccc23)cc1 | 7.86% (inactive) | 
83 | Cc1c(NC(=O)Nc2ccc(F)c(Cl)c2)c(=O)n(-c2ccccc2)n1C | 5.55% (inactive) | 
84 | CC1=C(c2ccc(C)c(C)c2)S(=O)(=O)NC1=NCc1ccccc1Cl | 0.753% (inactive) | 
85 | CC(=O)c1ccc(NS(=O)(=O)c2ccc(-c3cc(C)no3)s2)cc1 | -8.37% (inactive) | 
86 | Cc1ccccc1-n1c(=O)c2ccccc2n(Cc2ccc(F)cc2)c1=O | 7.8% (inactive) | 
87 | Cc1oc(C)c2c(=O)cc(-c3ccc4c(c3)OCO4)cc(OC(=O)c3ccc(Cl)cc3)c12 | -17.2% (inactive) | 
88 | C/C=C\C=C\C(=O)N1CC2(CC(c3cccc(NC(=O)/C(C)=C\C)c3)=NO2)C[C@H]1C(N)=O (some centres not stated) |  | 7.94 µM (active)
89 | CCN(CC(=O)NCc1ccc(Cl)cc1)C(=O)c1c(C)noc1C | -9.68% (inactive) | 
90 | CCOc1ccccc1CNC(=O)Nc1cn(CC(C)C)c(=O)c2ccccc12 | -7.64% (inactive) | 
91 | Cc1ccc(NC(=O)CSc2nc3ccccc3c3nc(CCn4cncc4C)nn23)cc1F | -0.64% (inactive) | 
92 | COc1cccc(NC(=O)CN2CCN(CC(=O)Nc3ccccc3Cl)CC2)c1 | 3.07% (inactive) | 
93 | CCCN(CCC)CCCNC(=O)Cn1ncc2c3ccccc3n(Cc3ccccc3)c2c1=O | -2.18% (inactive) | 
94 | CCOc1c(CNCc2ccc(C(=O)O)cc2)cccc1OC | -2.21% (inactive) | 
95 | C=CCn1c(=S)[nH]c2scc(-c3ccco3)c2c1=O |  | 8.91 µM (active)
96 | Cc1ccc(CN2CCN(Cc3ccc4ncccc4c3)CC2CCO)cc1 (configuration not stated) | 1.94% [at 57.1 µM] (inactive) | 
97 | COC(=O)c1sccc1NC(=O)c1ccc(Cl)cc1 | -1.81% (inactive) | 
